TGFb inhibitor: qHTS for Inhibitors of TGF-b; HepG2 CAGA-GFP TGF-b/SMAD3 reporter, GFP fluorescence, 18 h; TGF-beta stimulated, 500 pg/mL final; Potency, µM (titrated, usually from 46.1 µM), hits mostly inhibitors; 410,000 tested, 1.2% active; AID 588855, 2011; further: nearly all actives have a fitted effect of over 65% in size
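Per well, imaged GFP fluorescence of HEPG2 CAGA-GFP cells gives the signal; cells get compound, then TGF-beta (500 pg/mL final), 18 h at 37 degrees C; %Activity versus -TGF-beta and +DMSO controls.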
S2 tox: Viability Counterscreen for Primary qHTS for Inhibitors of ATXN expression; S2 cells (HEK-293 line with an ATXN2-luciferase reporter) viability, CellTiter-Fluor protease fluorescence, 24 h; Potency, µM (top dose mostly 56.7 µM), actives largely listed as cytotoxic; 400,000 tested, 0.49% active; AID 651635, 2014; further: nearly all actives have a fitted effect of over 40% in size
HepG2 tox: qHTS for Inhibitors of TGF-b: Cytotox Counterscreen. HepG2 CAGA-GFP viability, ATP luminescence, 18 h. Potency, µM (doses to about 46.1 µM), actives largely listed as cytotoxic. 410,000 tested, 0.76% active
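HepG2 CAGA-GFP cells (1000/well, DMEM with 1% FBS) received compound, then TGF-beta at 500 pg/mL final, and were incubated 18 hours at 37 degrees C. Viability was read by CellTiter-Glo luminescence. Media-only wells were set as complete cell-killing and DMSO as no toxicity.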
IL-1B inflam inh: qHTS for Inhibitors of Inflammasome Signaling: IL-1-beta AlphaLISA Primary Screen; THP-1 LPS/ATP IL-1B secretion, AlphaLISA, 16 h; active compounds read low; activity change, % at 57.5 µM; 360,000 tested, 4.7% active; in the data active means activity change below about -50%; inconclusive means mostly about -30% to -49%
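THP-1 cells pretreated 1 hr with compounds (up to 57.5 uM final), then stimulated with LPS (250 ng/mL final) plus ATP (1.25 mM final); secreted IL-1B measured by AlphaLISA after 16 hr, decreased signal indicating inhibition.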
ATXN2 expr inh: Primary qHTS for Inhibitors of ATXN expression. HEK-293 ATXN2-luciferase reporter, luminescence, 24 h. 360,000 tested, 0.72% active. Potency, µM (doses to about 57 µM), actives largely listed as inhibitors; further: nearly all actives have a fitted effect of over 55% in size
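ATXN2-luciferase reporter cells (luciferase flanked by upstream and downstream ATXN2 gene portions) were treated 24 h at 37 °C with compounds at up to 57 uM. SteadyGlo luminescence gave expression; GF-AFC fluorescence gave viability.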
A number is an active result; 0 = inactive; ? = inconclusive; - = not tested or not shown; [ ] = dose if it differs, or a comment. This is a sample that favours compounds with a hit; in the whole collection about 5.7% have one here. Unless noted, the call rests on the fitted dose curve; in most records, active means well fitted curve in the direction sought with a large enough effect; inconclusive means small, poorly fitted or top-dose-only effect, or another doubt; inactive means no such curve, though single readings can be large; an effect the other way counts as inactive or inconclusive.

SMILES	TGFb inhibitor	S2 tox	HepG2 tox	IL-1B inflam inh	ATXN2 expr inh
Cc1cc(Cl)ccc1OCCCC(=O)N1CCN(S(=O)(=O)c2ccccc2)CC1	0	0	0	-87	0
Cc1ccc(CNC(=O)c2cnn(-c3cccc(C)c3)c2C2CCN(C(=O)OC(C)(C)C)CC2)cc1	?	-	0	-	-
COc1ccc(C(=O)Nc2oc(-c3ccccc3)c(-c3ccccc3)c2C#N)cc1	0	0	0	?	0
CC(C)(C)n1ncc2c(=O)n(Cc3ccc(Cl)c(OC(F)(F)F)c3)cnc21	?	-	0	-	-
COc1ccccc1/C=N/NC(=O)CO	0	0	0	0	0
COc1ccc(CCNC(=O)[C@H](CC(C)C)NC(=O)N2CCn3c2nc2ccccc23)cc1OC	?	0	0	-66	0
Cc1nnc(N2CCC(C(=O)NCCC(C)C)CC2)c2nn(-c3ccc(Cl)cc3)c(C)c12	?	0	0	-	0
CC(=O)Nc1ccc(OCC(O)CN2CCN(S(=O)(=O)c3ccc(NC(C)=O)cc3)CC2)cc1 (stereo not drawn)	0	0	0	0	0
CCOC(=O)C1CCCN(S(=O)(=O)c2ccc(F)c(C(=O)Nc3ccc(F)c(F)c3)c2)C1 (stereo not drawn)	0	0	0	-66	0
COc1ccc(CCN2C(=O)C=CC2=O)cc1OC	?	?	0	-115.3	?
Cc1cc(Cl)ccc1OC(C)C(=O)Nc1ccccc1N1CCOCC1 (stereo not drawn)	0	?	0	-58.3	0
CCOC(=O)C1CCN(C(=O)c2ccc3c(c2)N=C(CC)c2cc(C)ccc2S3)CC1	10µM	0	0	-	0
CN(C)C(=O)c1ccc(Nc2nnc(-c3ccc(O)cc3)c3ccccc23)cc1	0	0	0	-55	0
Cc1cccc(N2CCN(C(=O)CSc3ccsc3[N+](=O)[O-])CC2C)c1 (stereo not drawn)	0	0	0	-73	0
CCOC(=O)c1cc(OC)c2cccc(CN3CCC(C)(C(=O)NCCOC)C3)c2c1 (stereo not drawn)	0	0	0	0	0
CCCNc1nc(N2CCCC2)nc(N2CCCC2)n1	0	0	0	-65	0
O=C(NNc1ccc([N+](=O)[O-])cc1[N+](=O)[O-])c1ccco1	?	?	0	-62	?
COc1ccc(N2C(=O)c3ccccc3NC2c2ccc(OC)c(COc3ccc(NC(C)=O)cc3)c2)cc1 (stereo not drawn)	0	-	0	-	-
COc1ccc(/C=C2\CN(Cc3ccccc3)C/C(=C\c3ccc(OC)cc3)C2=O)cc1	11µM	?	0	0	?
O=C1CC(/C=C/c2ccccc2)=Nc2ccccc2N1	?	0	0	-50.2	0
COCCNC(=O)c1cnn2c1NC(c1ccco1)CC2C(F)(F)F (stereo not drawn)	0	0	0	0	0
Cc1oc(-c2ccc(Cl)cc2)nc1CN1CCC(C(=O)NCc2ccco2)CC1	0	0	0	0	0
COC(=O)[C@@]1(Cc2ccc(OC)cc2)[C@@H]2C(=CC(=O)[C@H]2CC(=O)C(=O)N(C)C)CN1C(=O)c1ccccc1	?	?	0	-76	?
COc1ccc(/C=C(/NC(=O)c2ccccc2)c2nc3ccccc3[nH]2)cc1OC	0	0	0	0	0
CCOC(=O)c1c(C)n(-c2ccc(C)cc2)c2ccc(OCC(O)CNCC3CCCO3)cc12 (stereo not drawn)	?	?	0	-54	?
SMILES	TGFb inhibitor	S2 tox	HepG2 tox	IL-1B inflam inh	ATXN2 expr inh
CCOc1cc(/C=N/N=C(\N)c2nonc2N)cc(Br)c1OCc1cccc2ccccc12	?	?	11µM	0	?
NNC(=O)CSc1cccc2cccnc12	0	0	0	0	0
Cc1cccc(CNC(=O)c2cnn(-c3nccc(-c4cccs4)n3)c2C2CC2)n1	-	0	-	-	-
Clc1ccc(SCc2cc(N3CCOCC3)nc(-c3ccccn3)n2)cc1	?	?	0	0	6.31µM
CS(=O)(=O)Nc1cccc(NC(=O)c2ccc(-c3ccc(F)c(F)c3)c3ccoc23)c1	?	?	0	?	0
Cc1ccc(CSC2=Nc3ccccc3C3=NC(CC(=O)NC4CCCCC4)C(=O)N23)cc1 (stereo not drawn)	-	-	0	-	-
CCCOc1ccc(NC(=O)CC2C(=O)N(c3ccc(Cl)cc3)C(=O)N2CCc2ccncc2)cc1 (stereo not drawn)	?	-	0	-	-
COc1cc(NC(=O)CN2C(=O)C(C)N(c3ccc(C)cc3)C2=O)cc(OC)c1 (stereo not drawn)	0	0	0	0	0
COc1cc(OC)c(/C=C/c2ccc3ccccc3[n+]2[O-])c(OC)c1	0	-	0	-	-
Oc1cccc(/C=N/NC(=S)Nc2cccnc2)c1O	0	0	0	-96	?
CCN(CC)CCSc1nnc2c3cc(F)ccc3n(Cc3ccccc3)c2n1	0	?	0	-64	0
COC(=O)c1scc(-c2ccc(C)cc2)c1S(=O)(=O)N1CCN(c2cccc(OC)c2)CC1	?	0	0	-	0
CCn1c(=O)c2cc(C(=O)NCCCN3CCN(c4ccc(F)cc4)CC3)sc2c2ccccc21	?	0	0	-	0
COc1ccc(C(CC(=O)c2ccc(C)cc2)C(C#N)C#N)cc1OC (stereo not drawn)	?	29.9µM	0	-100.0	?
COC(=O)c1ccc2c(=O)n(CCc3ccc(S(N)(=O)=O)cc3)c(SCC(=O)C(C)(C)C)nc2c1	0	?	0	-	0
COCCNC(=O)CSC1=N/C(=C/c2ccc(Cl)c(Cl)c2)C(=O)N1c1ccccc1F	?	0	0	-99.2	0
Cc1ccc(CN2CCC(Oc3cccc(C(=O)N(C)CCN(C)C)c3)CC2)cc1C	0	0	0	-65.0	0
Cc1cccc(-n2c(O)c(C=Nc3ccccc3)c3ccccc3c2=O)n1	0	-	0	-65.0	0
Cc1cc(-c2ccc(C)c(S(=O)(=O)Nc3cccc(C#N)c3)c2)on1	?	-	0	-	-
O=C1CC(c2nc3ccccc3n2CCC2CCCCC2)CN1c1ccccc1Cl (stereo not drawn)	0	0	0	-	0
CCN(CC)c1ccc(/C=N/Nc2nc3ccccc3[nH]2)c(O)c1	16µM	5µM	0	-59	?
CSC1=C(C#N)C(c2sccc2C)CC(=O)N1 (stereo not drawn)	0	0	0	-76	0
Cc1ccc(-c2nnc3ccc(SCC(=O)N4CCc5ccccc54)nn23)cc1	0	0	0	0	0
Cc1ccc(C(=O)Nc2cccc(C(O)c3ccccc3)c2)cc1 (stereo not drawn)	0	0	0	-51.5	0
CCCn1ccc2c(OCC(=O)NCc3ccccc3Cl)cccc2c1=O	0	?	0	-	0
Cc1nn(-c2ccccc2)c2c1C(c1ccc([N+](=O)[O-])cc1)N1C(=N2)C(=O)Nc2ccccc21 (stereo not drawn)	?	0	0	-75	0
CC(NC(=O)CCl)c1ccccc1Br (stereo not drawn)	0	0	0	-96.3	0
